# Reference: the supplement of paper PMC10037445
# In all, about 2,900 compounds were measured (“NF-kB SEAP reporter activity, fold change vs agonist alone”: median about 0.99, highest 2% from about 2.6 on). Only a selection was taken, and the highest values are over-represented in it overall.
# Legend:
# RAW-Dual [1] = test: NF-kB SEAP reporter activity, fold change vs agonist alone; cytotoxicity flag (confluency mask): not cytotoxic; higher = enhanced NF-kB activity
# Summary of the method: (§1)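 Library stock was pin-tooled at 50 nL into 384-well plates of RAW-Dual macrophages (50,000 cells/well, DMEM), followed 1 h later by a PRR agonist, and the cells were kept at 37 °C, 5% CO2. Supernatant collected after 20 hours was read for IRF by QuantiLuc luminescence and for NF-κB by QuantiBlue absorbance at 620 nm. Reporter activity is fold change over agonist-alone wells, and a well counted as cytotoxic when its IncuCyte confluency was below 70% of agonist controls in both mask sets.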
# RAW-Dual [2] = test: NF-kB SEAP reporter activity, fold change vs agonist alone; higher = enhanced NF-kB activity; settings: cytotoxicity flag (confluency mask): not cytotoxic
# Summary of the method: as §1
# [3] = agonist: ODN 1826 (TLR9) 0.5 ug/mL
# [4] = agonist: Pam2CSK4 (TLR2/6) 0.1 ug/mL
# [5] = agonist: Pam3CSK4 (TLR2/1) 0.1 ug/mL
# [6] = library stock concentration (final ~1000-fold dilution): 10 mM, agonist: MPLA (TLR4) […]
# [7] = library stock concentration (final ~1000-fold dilution): 10 mM, agonist: Imiquimod (TLR7) […]
smiles,measurement,setting,value
CNC1CN(c2ccc3c(=O)c(C(=O)O)cn(-c4nccs4)c3n2)CC1OC.Cl (centres undefined) (library stock concentration (final ~1000-fold dilution): 2 mM),NF-kB SEAP reporter activity,RAW-Dual [1]; agonist: LPS (TLR4) 0.1 ug/mL,1.11
same,NF-kB SEAP reporter activity,RAW-Dual [1]; [3],1.56
same,NF-kB SEAP reporter activity,RAW-Dual [1]; [4],1.32
same,NF-kB SEAP reporter activity,RAW-Dual [1]; [5],1.18
CNC1CN(c2ccc3c(=O)c(C(=O)O)cn(-c4nccs4)c3n2)CC1OC.Cl (centres undefined),NF-kB SEAP reporter activity,"RAW-Dual [2]; library stock concentration (final ~1000-fold dilution): 2 mM, agonist: Imiquimod (TLR7) […]",1.12
same,NF-kB SEAP reporter activity,"RAW-Dual [2]; library stock concentration (final ~1000-fold dilution): 2 mM, agonist: MPLA (TLR4) […]",0.968
Br.CN(C)CCCC1(c2ccc(F)cc2)OCc2cc(C#N)ccc21 (centres undefined),NF-kB SEAP reporter activity,RAW-Dual [2]; [6],1.01
Br.CN(C)CCCC1(c2ccc(F)cc2)OCc2cc(C#N)ccc21 (centres undefined) (library stock concentration (final ~1000-fold dilution): 10 mM),NF-kB SEAP reporter activity,RAW-Dual [1]; agonist: LPS (TLR4) 0.1 ug/mL,1.15
same,NF-kB SEAP reporter activity,RAW-Dual [1]; [3],0.889
same,NF-kB SEAP reporter activity,RAW-Dual [1]; [4],0.786
same,NF-kB SEAP reporter activity,RAW-Dual [1]; [5],0.857
CCOc1cc(C(CS(C)(=O)=O)N2C(=O)c3cccc(NC(C)=O)c3C2=O)ccc1OC (centres undefined),NF-kB SEAP reporter activity,RAW-Dual [2]; [7],1.12
same,NF-kB SEAP reporter activity,RAW-Dual [2]; [6],1.26
CCOc1cc(C(CS(C)(=O)=O)N2C(=O)c3cccc(NC(C)=O)c3C2=O)ccc1OC (centres undefined) (library stock concentration (final ~1000-fold dilution): 10 mM),NF-kB SEAP reporter activity,RAW-Dual [1]; agonist: LPS (TLR4) 0.1 ug/mL,1.59
same,NF-kB SEAP reporter activity,RAW-Dual [1]; [3],1.87
same,NF-kB SEAP reporter activity,RAW-Dual [1]; [4],1.47
same,NF-kB SEAP reporter activity,RAW-Dual [1]; [5],1.72
N=C(N)NCCCC(N)C(=O)NCC(=O)NC(CC(=O)O)C(=O)O (centres undefined),NF-kB SEAP reporter activity,"RAW-Dual [2]; library stock concentration (final ~1000-fold dilution): 10 mM water, agonist: Imiquimod (TLR7) […]",0.924
same,NF-kB SEAP reporter activity,"RAW-Dual [2]; library stock concentration (final ~1000-fold dilution): 10 mM water, agonist: MPLA (TLR4) […]",1.06
N=C(N)NCCCC(N)C(=O)NCC(=O)NC(CC(=O)O)C(=O)O (centres undefined) (library stock concentration (final ~1000-fold dilution): 10 mM water),NF-kB SEAP reporter activity,RAW-Dual [1]; agonist: LPS (TLR4) 0.1 ug/mL,1.41
same,NF-kB SEAP reporter activity,RAW-Dual [1]; [3],1.14
same,NF-kB SEAP reporter activity,RAW-Dual [1]; [4],1.2
same,NF-kB SEAP reporter activity,RAW-Dual [1]; [5],0.993
[O-][n+]1cccc(-c2nc3c(Cl)cccc3cc2C(Nc2ncnc3cccnc23)C(F)(F)F)c1 (centres undefined) (library stock concentration (final ~1000-fold dilution): 10 mM),NF-kB SEAP reporter activity,RAW-Dual [1]; agonist: LPS (TLR4) 0.1 ug/mL,2.33
same,NF-kB SEAP reporter activity,RAW-Dual [1]; [3],1.3
same,NF-kB SEAP reporter activity,RAW-Dual [1]; [4],0.992
same,NF-kB SEAP reporter activity,RAW-Dual [1]; [5],1.38
[O-][n+]1cccc(-c2nc3c(Cl)cccc3cc2C(Nc2ncnc3cccnc23)C(F)(F)F)c1 (centres undefined),NF-kB SEAP reporter activity,RAW-Dual [2]; [7],0.648
same,NF-kB SEAP reporter activity,RAW-Dual [2]; [6],1.56
CC(C)=CC(C)C[C@](C)(O[C@@H]1O[C@H](CO)[C@@H](O)[C@H](O)[C@H]1O)[C@H]1CC[C@]2(C)C3CCC4C(C)(C)C(O[C@@H]5O[C@H](CO)[C@@H](O)[C@H](O)[C@H]5O[C@@H]5O[C@H](CO)[C@@H](O)[C@H](O)[C@H]5O)CC[C@]4(C)C3C[C@H](O)[C@@H]12 (some centres undefined) (library stock concentration (final ~1000-fold dilution): 10 mM),NF-kB SEAP reporter activity,RAW-Dual [1]; agonist: LPS (TLR4) 0.1 ug/mL,1.18
same,NF-kB SEAP reporter activity,RAW-Dual [1]; [3],1.06
same,NF-kB SEAP reporter activity,RAW-Dual [1]; [4],1.04
same,NF-kB SEAP reporter activity,RAW-Dual [1]; [5],1.04
CC(C)=CC(C)C[C@](C)(O[C@@H]1O[C@H](CO)[C@@H](O)[C@H](O)[C@H]1O)[C@H]1CC[C@]2(C)C3CCC4C(C)(C)C(O[C@@H]5O[C@H](CO)[C@@H](O)[C@H](O)[C@H]5O[C@@H]5O[C@H](CO)[C@@H](O)[C@H](O)[C@H]5O)CC[C@]4(C)C3C[C@H](O)[C@@H]12 (some centres undefined),NF-kB SEAP reporter activity,RAW-Dual [2]; [7],0.936
same,NF-kB SEAP reporter activity,RAW-Dual [2]; [6],1.05
COc1cc(CCC(=O)CC(O)CCc2ccc(O)c(OC)c2)ccc1O (centres undefined) (library stock concentration (final ~1000-fold dilution): 10 mM),NF-kB SEAP reporter activity,RAW-Dual [1]; agonist: LPS (TLR4) 0.1 ug/mL,1.4
same,NF-kB SEAP reporter activity,RAW-Dual [1]; [3],1.07
same,NF-kB SEAP reporter activity,RAW-Dual [1]; [4],0.979
same,NF-kB SEAP reporter activity,RAW-Dual [1]; [5],1.25
COc1cc(CCC(=O)CC(O)CCc2ccc(O)c(OC)c2)ccc1O (centres undefined),NF-kB SEAP reporter activity,RAW-Dual [2]; [7],1.04
same,NF-kB SEAP reporter activity,RAW-Dual [2]; [6],1.1
COC(=O)C1=C(C)NC(C)=C(C(=O)OC2CCCN(Cc3ccccc3)C2)C1c1cccc([N+](=O)[O-])c1.Cl (centres undefined),NF-kB SEAP reporter activity,RAW-Dual [2]; [7],0.718
same,NF-kB SEAP reporter activity,RAW-Dual [2]; [6],0.978
COC(=O)C1=C(C)NC(C)=C(C(=O)OC2CCCN(Cc3ccccc3)C2)C1c1cccc([N+](=O)[O-])c1.Cl (centres undefined) (library stock concentration (final ~1000-fold dilution): 10 mM),NF-kB SEAP reporter activity,RAW-Dual [1]; agonist: LPS (TLR4) 0.1 ug/mL,1.22
same,NF-kB SEAP reporter activity,RAW-Dual [1]; [3],0.381
same,NF-kB SEAP reporter activity,RAW-Dual [1]; [4],0.365
same,NF-kB SEAP reporter activity,RAW-Dual [1]; [5],0.368
CN(C)CCOc1ccc(-c2nc(-c3ccncc3)c(-c3ccc4c(c3)CC/C4=N\O)[nH]2)cc1,NF-kB SEAP reporter activity,RAW-Dual [2]; [7],0.946
same,NF-kB SEAP reporter activity,RAW-Dual [2]; [6],1.02
CN(C)CCOc1ccc(-c2nc(-c3ccncc3)c(-c3ccc4c(c3)CC/C4=N\O)[nH]2)cc1 (library stock concentration (final ~1000-fold dilution): 10 mM),NF-kB SEAP reporter activity,RAW-Dual [1]; agonist: LPS (TLR4) 0.1 ug/mL,5
same,NF-kB SEAP reporter activity,RAW-Dual [1]; [3],0.964
same,NF-kB SEAP reporter activity,RAW-Dual [1]; [4],1.49
same,NF-kB SEAP reporter activity,RAW-Dual [1]; [5],0.882
OCCn1cc(-c2ccc3c(c2)CC/C3=N\O)c(-c2ccncc2)n1,NF-kB SEAP reporter activity,RAW-Dual [2]; [7],1.65
same,NF-kB SEAP reporter activity,RAW-Dual [2]; [6],1.57
CS(=O)(=O)c1ccc(Oc2cc(F)cc(C#N)c2)c2c1C(O)C(F)(F)C2 (centres undefined) (library stock concentration (final ~1000-fold dilution): 10 mM),NF-kB SEAP reporter activity,RAW-Dual [1]; agonist: LPS (TLR4) 0.1 ug/mL,1.07
same,NF-kB SEAP reporter activity,RAW-Dual [1]; [3],1.35
same,NF-kB SEAP reporter activity,RAW-Dual [1]; [4],1.01
same,NF-kB SEAP reporter activity,RAW-Dual [1]; [5],1.2
CS(=O)(=O)c1ccc(Oc2cc(F)cc(C#N)c2)c2c1C(O)C(F)(F)C2 (centres undefined),NF-kB SEAP reporter activity,RAW-Dual [2]; [7],1.03
same,NF-kB SEAP reporter activity,RAW-Dual [2]; [6],1.16
COc1ccc(CCNCC(O)COc2cccc(C)c2)cc1OC.Cl (centres undefined),NF-kB SEAP reporter activity,RAW-Dual [2]; [6],1.06
COc1ccc(CCNCC(O)COc2cccc(C)c2)cc1OC.Cl (centres undefined) (library stock concentration (final ~1000-fold dilution): 10 mM),NF-kB SEAP reporter activity,RAW-Dual [1]; agonist: LPS (TLR4) 0.1 ug/mL,1.02
same,NF-kB SEAP reporter activity,RAW-Dual [1]; [3],0.846
same,NF-kB SEAP reporter activity,RAW-Dual [1]; [4],0.999
same,NF-kB SEAP reporter activity,RAW-Dual [1]; [5],1.08
OCCn1cc(-c2ccc3c(c2)CC/C3=N\O)c(-c2ccncc2)n1 (library stock concentration (final ~1000-fold dilution): 10 mM),NF-kB SEAP reporter activity,RAW-Dual [1]; agonist: LPS (TLR4) 0.1 ug/mL,2.47
same,NF-kB SEAP reporter activity,RAW-Dual [1]; [3],1.5
same,NF-kB SEAP reporter activity,RAW-Dual [1]; [4],1.34
same,NF-kB SEAP reporter activity,RAW-Dual [1]; [5],2.22
COc1ccccc1N1CCN(CC(O)COc2cccc3ccccc23)CC1.Cl.Cl (centres undefined) (library stock concentration (final ~1000-fold dilution): 10 mM),NF-kB SEAP reporter activity,RAW-Dual [1]; agonist: LPS (TLR4) 0.1 ug/mL,0.815
same,NF-kB SEAP reporter activity,RAW-Dual [1]; [3],0.929
same,NF-kB SEAP reporter activity,RAW-Dual [1]; [4],0.819
same,NF-kB SEAP reporter activity,RAW-Dual [1]; [5],0.805
